Assay results taken from PubChem BioAssay AID1508622 (National Center for Advancing Translational Sciences (NCATS), 2021).
Calls of active or inactive are those of the source. The call rests on the fitted dose curve; in most records, active means well fitted activation curve with a large enough effect; inconclusive means small, poorly fitted or top-dose-only effect; inactive means no such curve, though single readings can be large or run the other way.

Experiment: Confirmatory qHTS for Identification of Small Molecule Activators of Huntingtin-Antisense Promoter Activity
Settings: HEK293 HTT-AS promoter firefly luciferase reporter, 24 h; series mostly up to 57.5 µM
Method in brief: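 HEK293 luciferase reporter cells, 2,500/well, cultured 24 h, then exposed to compounds at up to 57.5 uM final for 24 h at 37C. Firefly luciferase luminescence read; normalized to vehicle (0%) and zero RLU (-100%).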

Potency, inactive:
O=C(NCc1ccc(F)cc1)C1CCN(C(=O)c2ccc(-n3ccc4ccccc43)s2)CC1
O=C(Nc1cccc(Cl)c1)c1c(NC(=O)C(F)(F)F)sc2c1CCCC2
COc1cc(NS(=O)(=O)c2ccc3c(c2)CCCN3C(C)=O)cc(OC)c1OC
O=C(Nc1cccc(C(F)(F)F)c1)C1CCCN1S(=O)(=O)c1cccc2nsnc12 (stereo not given)
Cc1ccc(Cn2c(SCc3ccc(C(=O)N4CCCCC4)cc3)nc3ccncc32)cc1
CCc1ccc(CN(Cc2ccco2)C(=O)COc2ccccc2Cl)cc1
CCc1ccc(NC(=O)c2ccc(F)c(S(=O)(=O)NCCc3ccc(OC)c(OC)c3)c2)cc1
Cc1ccc(C(=O)Nc2ccc(S(=O)(=O)N(Cc3ccccc3)c3ccccc3)cc2)cc1
COc1ccc(NC(=O)CSc2oc(-c3cccs3)nc2S(=O)(=O)c2ccccc2)c(OC)c1
Fc1cc(Br)ccc1Nc1c2c(nc3nc(-c4cccs4)nn13)CCCC2
COc1ccc(N2CCN(C(CNC(=O)C(=O)NCCc3ccccc3)c3cccnc3)CC2)cc1 (stereo not given)
CCOC(=O)C1=C(CN(C)Cc2ccccc2)NC(=O)NC1c1ccc(OC)cc1 (stereo not given)
CCC(=O)N1CCCc2cc(S(=O)(=O)N3CCC(C(=O)Nc4ccccc4CC)CC3)ccc21
Cc1ccc(NC(=O)C2CCCN2S(=O)(=O)c2cccc3nsnc23)cc1Cl (stereo not given)
CCCOc1ccc(C2c3c(-c4ccccc4O)n[nH]c3C(=O)N2CCCOCC)cc1OCC (stereo not given)
